Results filed as inconclusive are left out. Unmarked numbers belong to inactive results. The source made the active and inactive calls. Unless noted, the call rests on the fitted dose curve; in most records, active means well fitted cell-killing curve with a large enough effect in the repeat runs (not every such curve was filed as active); inconclusive means weak or mixed curves, or effect the other way; inactive means no such curve, though single readings can be large or run the other way.
Target: Bile acid receptor (Homo sapiens) (UniProt Q96RI1)
Sequence (Q96RI1 whole entry, looked up): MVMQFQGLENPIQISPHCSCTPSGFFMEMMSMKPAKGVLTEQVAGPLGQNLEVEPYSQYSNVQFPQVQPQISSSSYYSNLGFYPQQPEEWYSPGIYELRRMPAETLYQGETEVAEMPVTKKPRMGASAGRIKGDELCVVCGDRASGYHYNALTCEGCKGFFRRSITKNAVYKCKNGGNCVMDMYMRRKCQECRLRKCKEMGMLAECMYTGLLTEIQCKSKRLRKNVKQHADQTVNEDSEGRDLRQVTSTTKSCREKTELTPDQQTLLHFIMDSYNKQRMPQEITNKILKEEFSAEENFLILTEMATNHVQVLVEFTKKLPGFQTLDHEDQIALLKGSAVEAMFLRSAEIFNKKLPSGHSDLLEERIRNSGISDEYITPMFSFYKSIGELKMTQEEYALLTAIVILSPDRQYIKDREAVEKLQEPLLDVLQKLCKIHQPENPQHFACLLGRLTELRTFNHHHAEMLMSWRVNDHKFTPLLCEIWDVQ
Experiment: qHTS assay to identify small molecule agonists of the farnesoid-X-receptor (FXR) signaling pathway (AID 743220; active means well fitted activation curve with a large enough effect in the signal ratio in the repeat runs, not every such curve was filed as active; the % refers to the signal ratio)
Conditions: HEK293T FXR-UAS-bla, beta-lactamase FRET ratio, 16 h; series mostly up to 62.6 µM; activation: at the top concentration
In short: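 Beta-lactamase reporter under UAS control in GeneBLAzer FXR HEK 293T cells (5000/well) measured with LiveBLAzer FRET substrate after 2 h at room temperature. Compound exposure lasted 16 h at 37C.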
On the % scale 0 is the no-effect control and ±100 the full control effect.

| Compound | activation |
| --- | --- |
| COc1cccc([C@H](O)C2CCN(CCc3ccc(F)cc3)CC2)c1OC | -2.9% |
| NC(=O)c1ccccc1 | -0.811% [at 81.1 µM] |
| N#C[C@@H]1CC(F)(F)CN1C(=O)CNC1CC2CCC(C1)N2c1ncccn1 (stereo partly specified) | -2.01% |
| Sc1nc(S)nc(S)n1 | 0.161% |
| CC/C=C/CCO | -0.157% [at 81.1 µM] |
| CC(C)(Cc1c[nH]c2ccccc12)NCC(O)COc1ccccc1C#N (stereo unspecified) | 0.491% |
| Cc1c(Cl)cccc1[N+](=O)[O-] | 1.5% |
| O=Cc1ccc(Cl)c([N+](=O)[O-])c1 | -5.38% |
| O=C(O)c1ccc2cc(O)ccc2c1 | 0.307% |
| CCCCCCCCNC | 1.27% |
| Cc1c(Cl)cccc1Nc1ccccc1C(=O)O | -3.67% |
| O=C(Nc1ccc2c(c1)Cc1ccccc1-2)C(F)(F)F | 1.51% |
| CC(CC(C#N)(c1ccccc1)C(C)C)N(C)C (stereo unspecified) | -2.06% |
| Cc1cc(SC2=C(O)C[C@@](CCc3ccc(N)cc3)(C(C)C)OC2=O)c(C(C)(C)C)cc1CO | 1.14% |
| C[C@H](CN1CCCC1)C(=O)c1ccc(C(F)(F)F)cc1 | -1.57% |

Test system: not listed separately
Experiment: qHTS assay to identify small molecule antagonists of the farnesoid-X-receptor (FXR) signaling pathway - cell viability counter screen (AID 743221); further: nearly all actives have a fitted effect of over 50% in size; further: potency means the concentration at half of the fitted maximal effect
Conditions: FXR-bla HEK293T viability, CellTiter-Glo luminescence, 16 h; series mostly up to 62.6 µM; activity change, negative = cytotoxicity: at the top concentration
In short: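 Cytotoxicity is taken from ATP luminescence (CellTiter-Glo, 30 min, room temperature) in FXR-bla HEK 293T cells previously incubated 16 h at 37 C with compound and chenodeoxycholic acid at 50 uM final.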

| Compound | activity change, negative = cytotoxicity | Potency |
| --- | --- | --- |
| c1ccc(CN(Cc2ccccc2)Cc2ccccc2)cc1 | -5.35% | – |
| O=C(OCCN1CCOCC1)c1cccnc1Nc1cccc(C(F)(F)F)c1 | -5.23% | – |
| COc1cccc([C@H](O)C2CCN(CCc3ccc(F)cc3)CC2)c1OC | -5.55% | – |
| NC(=O)c1ccccc1 | 4.37% [at 81.1 µM] | – |
| Cc1ccc2c(Cl)cc(Cl)c(O)c2n1 | 17.7% | – |
| N#C[C@@H]1CC(F)(F)CN1C(=O)CNC1CC2CCC(C1)N2c1ncccn1 (stereo partly specified) | -1.06% | – |
| CC(=O)OCC(=O)[C@@]1(O)CC[C@H]2[C@@H]3CCC4=CC(=O)C=C[C@]4(C)[C@@]3(F)[C@@H](O)C[C@@]21C | -0.389% | – |
| C[C@]12CCC(=O)C=C1[C@@H]1C[C@@H]1[C@H]1[C@@H]3[C@@H]4C[C@@H]4[C@@]4(CCC(=O)O4)[C@@]3(C)CC[C@@H]12 | -3.25% | – |
| Sc1nc(S)nc(S)n1 | 2.63% | – |
| CC/C=C/CCO | -19.8% [at 81.1 µM] | – |
| Cc1ccc(NC(=O)c2ccc(CN3CCN(C)CC3)cc2)cc1Nc1nccc(-c2cccnc2)n1 | -1.06% | – |
| Cc1c(Cl)cccc1[N+](=O)[O-] | -2.15% | – |
| O=C1c2ccccc2C(=O)c2c1ccc(O)c2O | 9.15% | – |
| O=Cc1ccc(Cl)c([N+](=O)[O-])c1 | 1.89% | – |
| O=C(O)c1ccc2cc(O)ccc2c1 | 5.49% | – |
| CCc1cnc(C(=O)O)c(C(=O)O)c1 | 9.38% [at 81.1 µM] | – |
| Cc1ccc(S(=O)(=O)NC(=O)NC2CCCC2)cc1 | 16.2% | – |
| CCCCOC(=O)CC#N | -0.87% [at 81.1 µM] | – |
| CCCCC(CC)COCCC#N (stereo unspecified) | -10.8% | – |
| O=c1c2ccccc2oc2ccccc12 | 3.22% | – |
| CC(C)C[C@H](NC(=O)[C@H](Cc1ccccc1)NC(=O)c1cnccn1)B(O)O | – | 298 nM (active) |
| CC(CC(C#N)(c1ccccc1)C(C)C)N(C)C (stereo unspecified) | -12.6% | – |
| CCCc1ccc(OC)cc1 | -0.147% [at 81.1 µM] | – |
| Cc1cc(SC2=C(O)C[C@@](CCc3ccc(N)cc3)(C(C)C)OC2=O)c(C(C)(C)C)cc1CO | -2.93% | – |
| CCCC1CCCC(=O)O1 (stereo unspecified) | -16.6% | – |
| O=[N+]([O-])c1ccc(Cl)cc1Cl | 1.22% | – |
| CCCCCCC/C=C/C=O | -11.9% | – |
| C[C@H](CN1CCCC1)C(=O)c1ccc(C(F)(F)F)cc1 | 0.84% | – |
| S=c1[nH][nH]c(=S)s1 | 7.47% | – |
| O=C(N[C@@H](Cc1ccccc1)[C@@H](O)C(=O)N1C[C@@H](O)[C@@H](O)C1)c1cc2cc(Cl)ccc2[nH]1 | -17.7% | – |

Target: Vitamin D3 receptor (Homo sapiens) (UniProt P11473)
Sequence (P11473 whole entry, looked up): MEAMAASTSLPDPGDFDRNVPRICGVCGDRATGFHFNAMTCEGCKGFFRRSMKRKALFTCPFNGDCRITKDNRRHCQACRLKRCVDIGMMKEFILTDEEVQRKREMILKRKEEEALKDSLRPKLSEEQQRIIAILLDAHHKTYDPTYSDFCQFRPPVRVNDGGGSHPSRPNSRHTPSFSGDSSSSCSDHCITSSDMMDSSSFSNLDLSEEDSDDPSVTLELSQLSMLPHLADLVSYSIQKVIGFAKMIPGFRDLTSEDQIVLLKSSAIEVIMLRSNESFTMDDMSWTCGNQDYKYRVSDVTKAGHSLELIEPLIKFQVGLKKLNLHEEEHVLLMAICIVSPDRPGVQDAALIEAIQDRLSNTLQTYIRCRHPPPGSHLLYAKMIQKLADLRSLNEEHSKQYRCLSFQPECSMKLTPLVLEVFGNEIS
Experiment: qHTS assay to identify small molecule agonists of the vitamin D receptor (VDR) signaling pathway (AID 743222; calls by dose curve)
Conditions: HEK293T VDR-UAS-bla, beta-lactamase FRET ratio, 16 h; series mostly up to 63.5 µM; activation: at the top concentration
In short: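 In VDR-bla cells, compound-induced beta-lactamase expression is quantified by FRET substrate fluorescence. Treatment lasts 16 h at 37C; substrate develops 2 h at room temperature.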

| Compound | activation |
| --- | --- |
| c1ccc(CN(Cc2ccccc2)Cc2ccccc2)cc1 | -4.44% |
| O=C(OCCN1CCOCC1)c1cccnc1Nc1cccc(C(F)(F)F)c1 | 1.51% |
| COc1cccc([C@H](O)C2CCN(CCc3ccc(F)cc3)CC2)c1OC | -9.29% |
| Cc1ccc2c(Cl)cc(Cl)c(O)c2n1 | 4.46% |
| Sc1nc(S)nc(S)n1 | 6.52% |
| CC/C=C/CCO | -3.11% [at 81.1 µM] |
| Cc1c(Cl)cccc1[N+](=O)[O-] | 6.4% |
| C[C@H]1C[C@H]2[C@@H]3CCC4=CC(=O)C=C[C@]4(C)[C@@]3(F)[C@@H](O)C[C@]2(C)[C@@]1(O)C(=O)COP(=O)(O)O | 3.29% |
| O=C(O)c1ccc2cc(O)ccc2c1 | 9.3% |
| CCc1cnc(C(=O)O)c(C(=O)O)c1 | -3.32% [at 81.1 µM] |
| CCCCCCCCNC | -2.75% |
| NCCOCCOCCN | -13.8% |
| CCCCC(CC)COCCC#N (stereo unspecified) | 1.29% |
| O=c1c2ccccc2oc2ccccc12 | -5.99% |
| O=C(Nc1ccc2c(c1)Cc1ccccc1-2)C(F)(F)F | 0.124% |
| CCCc1ccc(OC)cc1 | 3.48% [at 81.1 µM] |
| Cc1cc(SC2=C(O)C[C@@](CCc3ccc(N)cc3)(C(C)C)OC2=O)c(C(C)(C)C)cc1CO | -0.919% |
| CCCCCCC/C=C/C=O | -5.77% |
| C[C@H](CN1CCCC1)C(=O)c1ccc(C(F)(F)F)cc1 | -3.64% |
| S=c1[nH][nH]c(=S)s1 | -0.969% |
| O=C(N[C@@H](Cc1ccccc1)[C@@H](O)C(=O)N1C[C@@H](O)[C@@H](O)C1)c1cc2cc(Cl)ccc2[nH]1 | -16.6% |

Target: Vitamin D3 receptor (Homo sapiens) (UniProt P11473)
Experiment: qHTS assay to identify small molecule antagonists of the vitamin D receptor (VDR) signaling pathway (AID 743223; active means well fitted inhibition curve with a large enough effect in the signal ratio in the repeat runs, not every such curve was filed as active; the % refers to the signal ratio)
Conditions: VDR-UAS-bla HEK293T, beta-lactamase FRET ratio, 16 h; series mostly up to 61 µM; activity change, negative = inhibition: at the top concentration
In short: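 Quantitative HTS in VDR-bla reporter cells stimulated with 1alpha,25-dihydroxyvitamin D3, 3 nM final. Compound exposure 16 h, 37C, 5% CO2. Read-out: beta-lactamase FRET substrate fluorescence, 2 h RT.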

| Compound | activity change, negative = inhibition |
| --- | --- |
| c1ccc(CN(Cc2ccccc2)Cc2ccccc2)cc1 | -17.8% |
| O=C(OCCN1CCOCC1)c1cccnc1Nc1cccc(C(F)(F)F)c1 | -10.2% |
| NC(=O)c1ccccc1 | 0.557% [at 78.8 µM] |
| Cc1ccc2c(Cl)cc(Cl)c(O)c2n1 | 7.98% |
| C[C@]12CCC(=O)C=C1[C@@H]1C[C@@H]1[C@H]1[C@@H]3[C@@H]4C[C@@H]4[C@@]4(CCC(=O)O4)[C@@]3(C)CC[C@@H]12 | 5.28% |
| C[C@H]1C[C@H]2[C@@H]3CCC4=CC(=O)C=C[C@]4(C)[C@@]3(F)[C@@H](O)C[C@]2(C)[C@@]1(O)C(=O)COP(=O)(O)O | -2.36% |
| O=C(O)c1ccc2cc(O)ccc2c1 | -4.34% |
| CCc1cnc(C(=O)O)c(C(=O)O)c1 | 12.9% [at 78.8 µM] |
| Cc1ccc(S(=O)(=O)NC(=O)NC2CCCC2)cc1 | 6.27% |
| CCCCCCCCNC | 2.28% |
| C/C(=C(\CCO)SS/C(CCO)=C(\C)N(C=O)Cc1cnc(C)nc1N)N(C=O)Cc1cnc(C)nc1N | -0.247% |
| O=C(Nc1ccc2c(c1)Cc1ccccc1-2)C(F)(F)F | -1.18% |
| Cc1cc(SC2=C(O)C[C@@](CCc3ccc(N)cc3)(C(C)C)OC2=O)c(C(C)(C)C)cc1CO | 6.73% |
| CCCCCCC/C=C/C=O | -9.71% |
| O=C(N[C@@H](Cc1ccccc1)[C@@H](O)C(=O)N1C[C@@H](O)[C@@H](O)C1)c1cc2cc(Cl)ccc2[nH]1 | 1.08% |
